Test results: PubChem BioAssay (Tox21)
Inconclusive results are not listed. A call without a number means that no potency is given here. More than one record can exist for a structure, and the calls need not agree. Active and inactive are the calls of the source. Calls come from the whole dose curve; as a rule, active = well fitted cell-killing curve with a large enough effect in the repeat runs; inconclusive = weak or mixed curves, or effect the other way; inactive = no such curve, though single readings can be large or run the other way.
Potency is the fitted concentration of half-maximal effect.

Assay: qHTS assay to identify small molecule antagonists of the retinoid-related orphan receptor gamma (ROR-gamma) signaling pathway - cell viability counter screen (AID 1159520); note: nearly all actives have a fitted effect of over 50% in size
Details: Tet-on RORgamma CHO cells viability, ATP luminescence, 16 h; series mostly up to 92.4 µM
Outline: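 Cytotoxicity was read from cellular ATP (CellTiter-Glo luminescence) after 16 hr at 37 C with 1 uM doxycycline induction. The inducer was added 2 hr after compound transfer to Tet-on ROR gamma CHO cells.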
For `Cc1cccc(Nc2ccccc2C(=O)O)c1C`, the Potency was “inactive”.
In the case of `[Na+]`, the Potency is reported as “inactive”.
For `Nc1cc(Cl)c(N)c(Cl)c1`, the Potency was “inactive”.
For `IC(I)I`, the Potency was “inactive”.
With `c1ccc2c(c1)[nH]c1ccccc12` the Potency was “inactive”.
With `CC(=O)Oc1c(C)c(C)c2c(c1C)CC[C@@](C)(CCC[C@H](C)CCC[C@H](C)CCCC(C)C)O2` the Potency was “inactive”.
For `O=C1OC2(c3ccccc31)c1cc(I)c(O)c(I)c1Oc1c2cc(I)c(O)c1I`, the Potency was “inactive”.
In the case of `Nc1ccc(N)c(Cl)c1`, the Potency is reported as “inactive”.
For `O=C(CCCN1CCC(O)(c2ccc(Cl)cc2)CC1)c1ccc(F)cc1`, the Potency was 54.5 µM (active) and inactive.
For `CCO[Si](CCCNC(N)=O)(OCC)OCC`, the Potency was “inactive”.
For `OC[C@H]1O[C@@H]2O[C@H]3[C@H](O)[C@@H](O)[C@@H](O[C@H]4[C@H](O)[C@@H](O)[C@@H](O[C@H]5[C@H](O)[C@@H](O)[C@@H](O[C@H]6[C@H](O)[C@@H](O)[C@@H](O[C@H]7[C@H](O)[C@@H](O)[C@@H](O[C@H]1[C@H](O)[C@H]2O)O[C@@H]7CO)O[C@@H]6CO)O[C@@H]5CO)O[C@@H]4CO)O[C@@H]3CO`, the Potency was “inactive”.
In the case of `C=CN1CCCC1=O`, the Potency is reported as “inactive”.
For `C=C[C@H]1CN2CC[C@H]1C[C@H]2[C@H](O)c1ccnc2ccc(OC)cc12`, the Potency was “inactive”.
With `CN(Cc1cnc2nc(N)nc(N)c2n1)c1ccc(C(=O)N[C@@H](CCC(=O)O)C(=O)O)cc1` the Potency was “inactive”.
For `O=C(O)CCCCCCCCCCCC(=O)O`, the Potency was “inactive”.
With `Cc1ccc(N)c([N+](=O)[O-])c1` the Potency was “inactive”.
With `C[C@]12C=CC(=O)C=C1CC[C@H]1[C@@H]3C[C@@H](O)[C@](O)(C(=O)CO)[C@@]3(C)C[C@H](O)[C@@]12F` the Potency was “inactive”.
With `c1ccc2c(c1)ccc1cc3c(ccc4ccccc43)cc12` the Potency was “inactive”.
In the case of `C=C[C@H]1CN2CC[C@H]1C[C@@H]2[C@@H](O)c1ccnc2ccc(OC)cc12`, the Potency is reported as “inactive”.
With `Nc1cc([N+](=O)[O-])ccc1C(=O)O` the Potency was “inactive”.
For `FC(F)(F)C(Cl)Br` (centres undefined), the Potency was “inactive”.
With `CCCN1C=CN(C)C1` the Potency was “inactive”.
For `CC1=CC(C)(C)Nc2ccccc21`, the Potency was “inactive”.
With `C1COCCN1` the Potency was “inactive”.
With `O=C(O)c1ccc(O)cc1` the Potency was “inactive”.
With `COC(=O)C(C)Oc1ccc(Oc2ncc(C(F)(F)F)cc2Cl)cc1` (centres undefined) the Potency was “inactive”.
In the case of `CCCCCCCCCCC(CO)CCCCCCCC` (centres undefined), the Potency is reported as “inactive”.
With `OC[C@@H](O)[C@@H](O[C@@H]1O[C@H](CO)[C@H](O)[C@H](O)[C@H]1O)[C@H](O)[C@@H](O)CO` the Potency was “inactive”.
For `[O-]/[N+](=N\O)c1ccccc1`, the Potency was “inactive”.
With `Cc1ccc(C(C)(C)C)c(O)c1` the Potency was “inactive”.
In the case of `CC(C)(C)c1cccc(C(C)(C)C)c1O`, the Potency is reported as “inactive”.
With `COCCOCCOCCO` the Potency was “inactive”.
For `CC/C=C\C/C=C\C/C=C\CCCCCCCC(=O)O`, the Potency was “inactive”.
With `C[C@]12CC[C@@H]3c4ccc(O)cc4CC[C@H]3[C@@H]1CC[C@@H]2O` the Potency was “inactive”.
With `CN(C)C` the Potency was “inactive”.
With `CN(C)/N=N/c1nc[nH]c1C(N)=O` the Potency was “inactive”.
For `Cc1ccc(C(C)(C)C)cc1`, the Potency was “inactive”.
For `CC/C(=C(/CC)c1ccc(O)cc1)c1ccc(O)cc1`, the Potency was “inactive”.
For `C[N+](C)(C)CCO`, the Potency was “inactive”.
